# Test results published in PubChem BioAssay (Tox21).
# A number with no mark means an inactive call. Calls of active or inactive are those of the source. Calls come from the whole dose curve.
# Experiment: G protein-coupled receptor (GPCR) small molecule agonists, calcium flux assay: HEK293 wild type cell line counter screen (AID 1920065)
# Details: HEK293 WT calcium flux, fluorescence, agonist mode; series mostly up to 57.6 µM; activation: at the top concentration
# Text: U.S. Tox21 Program National Center for Advancing Translational Sciences [NCATS] Division of Preclinical Innovation [DPI] U.S. Environmental Protection Agency [EPA] National Institutes of Environmental Health Sciences [NIEHS] National Toxicology Program [NTP] U.S. Food and Drug Administration [FDA] Assay overview: The increased intracellular calcium release that occurred upon G protein-coupled receptor (GPCR) activation led to the frequent use of calcium flux assays to detect GPCR activation. For the purpose of studying and screening compounds that may activate GPCR, receptor-overexpressing models were typically generated using Hek293 wild-type (WT) cells. In order to eliminate the compounds that may have induced calcium release for non-specific activation, a counter-assay utilizing calcium flux on Hek293 WT cells was performed. The data were formulated in order to serve as a control for any calcium flux detection utilizing Hek293 cells with either GPCR overexpression or gene modification. The procurement of Hek293 WT cells from ATCC. Fluorescence intensity can be utilized to determine the activation of the compound in a calcium flux assay. As a counter control, this cell line was utilized to screen the Tox21 10K compound library.
# Assay Protocol Summary: Hek293 cells were dispensed at 1500cells/4uL/well in 1536-well black wall/clear bottom plates using a multidrop dispenser. After the assay plates were incubated at a 37 C/5% CO2 incubator for 18 hours, 4 uL of Calcium Dye Solution was added to each well. The plates were incubated at 37 C for 1 hour. For agonist mode, 23 nL of compounds dissolved in DMSO, positive control (ATP) or DMSO only was transferred to the assay plate by a pin tool station. The fluorescence intensity in the plates was measured using FDSS 7000EX kinetic plate reader with a filter set of Ex/Em=480/540 for 3 min at 1 sec intervals. Each test compound was measured at 15 concentrations and in triplicates.
# % is set by controls: 0 for no effect and ±100 for the full control effect.
SMILES,Potency,activation
CCOC(=O)N1CCC(=C2c3ccc(Cl)cc3CCc3cccnc32)CC1,inactive,–
O=C1c2ccccc2CCc2ccccc21,inactive,–
Cc1ccc(S(=O)(=O)O)c(C)c1,–,0.881%
C1CSCCS1,–,1.5%
CC(C)[C@H]1CC[C@@H](C)CC1=O,–,0.0971%
CCCOCCOCCO,–,0.22%
COCCCOc1ccnc(CS(=O)c2nc3ccccc3[nH]2)c1C (stereo not given),inactive,–
Nc1ccc(S(=O)(=O)Nc2ccc(Cl)nn2)cc1,–,-0.0512% [at 26.5 µM]
CN1CCCC1=O,inactive,–
C=CCCC,–,0.986%
COC(=O)CCCCC(=O)O,–,0.0069%
CC(C[N+](C)(C)C)OC(N)=O (stereo not given),–,0.455% [at 26.5 µM]
CC/C=C\C#N,–,-0.711%
Cc1ccc(C(=O)c2cc(O)c(O)c([N+](=O)[O-])c2)cc1,inactive,–
C(=C\c1ccccc1)/c1ccccc1,–,1.08%
CC(=O)Oc1cccc(O)c1,–,-0.281% [at 26.5 µM]
N[C@@H](CCC(=O)Nc1ccc([N+](=O)[O-])cc1)C(=O)O,–,0.402%
CNC(=O)Nc1ccc(Cl)c(Cl)c1,–,4.51%
CCOc1cc(NC(C)=O)ccc1C(=O)OC,–,0.175% [at 26.5 µM]
C[C@@H]1O[C@@H](OC[C@H]2O[C@@H](Oc3c(-c4ccc(O)c(O)c4)oc4cc(O)cc(O)c4c3=O)[C@H](O)[C@@H](O)[C@@H]2O)[C@H](O)[C@H](O)[C@H]1O,inactive,–

SMILES,Potency,activation
CC(C)c1cc2c(cc1S(=O)(=O)O)[C@@]1(C)CCC[C@@](C)(C(=O)O)[C@@H]1CC2,–,-0.762% [at 26.5 µM]
O=S1(=O)OC(c2ccc(O)cc2)(c2ccc(O)cc2)c2ccccc21,inactive,–
CC1(C)[C@@H]2CC[C@@]1(C)[C@H](O)C2,–,0.302%
CC(C=O)Cc1ccc(C(C)(C)C)cc1 (stereo not given),inactive,–
FC(F)(F)C(F)(F)C(F)(F)C(F)(F)C(F)(F)C(F)(F)CCI,–,0.491% [at 26.5 µM]
C=CC(=O)CC,–,0.222%
Cc1c(C(=O)c2c[nH]n(C)c2=O)ccc(S(C)(=O)=O)c1C1=NOCC1,–,-0.943% [at 26.5 µM]
C=C(C)C(=O)OCCOP(=O)(O)O,–,0.25%
CC1CCCC(=O)C1=O (stereo not given),–,0.479%
CC(C)C(=O)OCCOc1ccccc1,–,0.254%
CC(C)OC(=O)CCCCC(=O)OC(C)C,–,-0.0795%
CCCC(=O)OCC(COC(=O)CCC)OC(=O)CCC,–,-0.54%
CCCCCCCCCCCCC(=O)O,–,2.06%
CN(CC1(C)CCCO1)S(=O)(=O)c1ccc(Cl)c(S(N)(=O)=O)c1 (stereo not given),–,1.5% [at 26.5 µM]
COc1cc(C(=O)N2CCCCCCC2)cc(OC)c1OC,–,-0.247% [at 26.5 µM]
CC(COC(=O)c1ccccc1)OC(=O)c1ccccc1 (stereo not given),–,-1.22%
CCCCN=C(N)N=C(N)N,–,-0.441% [at 26.5 µM]
C=CC(C)(CCC=C(C)C)OC=O (stereo not given),–,-0.255%
Nc1nc(=O)n([C@@H]2O[C@H](CO)[C@@H](O)[C@@H]2F)cc1I,–,-0.188% [at 26.5 µM]
CCC(C)C1N=C(C)C(C)S1 (stereo not given),–,0.142%
